High-throughput results deposited in PubChem BioAssay by National Center for Advancing Translational Sciences (NCATS).
HPGD inh = HPGD (human) dehydrogenase inhibition; P15428; purified HPGD, NADH fluorescence kinetic, PGE2 substrate; Potency, µM, for inactives: top-dose activity change, negative = inhibition, most hits filed as inhibitors; actives 4.3% (n = 150,000); AID 894; active = well fitted inhibition curve with a large enough effect, not every such curve was filed as active; inconclusive = small, poorly fitted or top-dose-only effect, or another doubt; inactive = no such curve, though single readings can be large or run the other way; also: potency is read from the fitted curve at half-maximal effect; % is scaled to controls: 0 for no effect and ±100 for the full control effect
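20 nM HPGD preincubated 15 min at room temperature with compound in 50 mM Tris-HCl pH 8, 0.01% Tween 20. Started with 1 mM NAD+ and 30 uM prostaglandin E2; NADH fluorescence (360/450 nm) read 5 times over 30-s intervals, last minus first.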
GoLoco inh red = inhibitors of human Gai1-RGS12 GoLoco interaction (red fluorophore); P63096; Gai1:RGS12 GoLoco peptide FP, rhodamine, 10 min; Potency, µM (top dose mostly 61.6 µM), for the others: at the highest dose activity, negative = inhibition, usual class: inhibitors; actives 0.44% (n = 230,000); active = well fitted inhibition curve with a large enough effect, not every such curve was filed as active; inactive = no such curve, though single readings can be large or run the other way; also: potency is read from the fitted curve at half-maximal effect; % is scaled to controls: 0 for no effect and ±100 for the full control effect; nearly all actives have a fitted effect of over 30% in size
HttQ103 aggreg = mutant huntingtin aggregation inhibition; actives 1.1% (n = 220,000); PC12 HttQ103-GFP aggregates, Acumen cytometry, 40 h; Potency, µM (doses to about 46.1 µM), without a hit: top-dose activity change, negative = inhibition, most hits filed as inhibitors; also: potency is read from the fitted curve at half-maximal effect; % is scaled to controls: 0 for no effect and ±100 for the full control effect; nearly all actives have a fitted effect of over 60% in size
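Multiplexed with ATP-based cell death, this channel scores GFP aggregates in PC12 cells expressing inducible HTTex1-Q103-GFP. Induction used 100 nM tebufenozide; compounds were tested in concentration series.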
PNC inhibitor = perinucleolar compartment assembly inhibition; PC3M PTB-GFP, PNC prevalence imaging, 16 h; stronger effect = lower value; actives 3.1% (n = 140,000); activity change (PNC), negative = inhibition, % at 10 µM; AID 2417;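 active = readout at or below -70, meaning at least 70% loss of cells showing the perinucleolar compartment, a nuclear body marking cancer cells; inconclusive = readout between -30 and a set limit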;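 also: plate controls were DMSO wells for no effect and camptothecin positive control wells for full effect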
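Compounds are pinned in duplicate onto adhered PC3M cells stably expressing GFP-tagged PTB and incubated 16 h at 37 C. Cells are then fixed, nuclei stained with Hoechst, and PNC-positive cells counted.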
HTT cytoprotect = Huntington cell model cytoprotection by ATP luminescence. PC12 HTT-Q103 induced, cytoprotection, ATP luminescence, 40 h. Potency, µM (titrated, usually from 56.4 µM), for the others: cytoprotection (ATP increase), usual class: activators. actives 0.14% (n = 230,000); also: potency is read from the fitted curve at half-maximal effect; % of control where 0% means no effect; nearly all actives have a fitted effect of over 45% in size
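Stable PC12 Q103-GFP cells in serum-supplemented, phenol red-free DMEM; induction by tebufenozide at 100 nM final; compound dose series; cell viability quantified luminescently from ATP.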
ALDH1A1 block = ALDH1A1 (human) enzyme inhibition; Purified ALDH1A1, NADH fluorescence, propionaldehyde substrate; Potency, µM (titrated, usually from 75.3 µM), inactives show at the top dose activity, negative = inhibition, hits mostly inhibitors; actives 7.3% (n = 220,000); active = well fitted inhibition curve with a large enough effect, not every such curve was filed as active; inconclusive = small, poorly fitted or top-dose-only effect, or another doubt; inactive = no such curve, though single readings can be large or run the other way;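 also: potency is read from the fitted curve at half-maximal effect; plate controls were no enzyme wells and a reference inhibitor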
Target sequence (P00352 whole entry, looked up): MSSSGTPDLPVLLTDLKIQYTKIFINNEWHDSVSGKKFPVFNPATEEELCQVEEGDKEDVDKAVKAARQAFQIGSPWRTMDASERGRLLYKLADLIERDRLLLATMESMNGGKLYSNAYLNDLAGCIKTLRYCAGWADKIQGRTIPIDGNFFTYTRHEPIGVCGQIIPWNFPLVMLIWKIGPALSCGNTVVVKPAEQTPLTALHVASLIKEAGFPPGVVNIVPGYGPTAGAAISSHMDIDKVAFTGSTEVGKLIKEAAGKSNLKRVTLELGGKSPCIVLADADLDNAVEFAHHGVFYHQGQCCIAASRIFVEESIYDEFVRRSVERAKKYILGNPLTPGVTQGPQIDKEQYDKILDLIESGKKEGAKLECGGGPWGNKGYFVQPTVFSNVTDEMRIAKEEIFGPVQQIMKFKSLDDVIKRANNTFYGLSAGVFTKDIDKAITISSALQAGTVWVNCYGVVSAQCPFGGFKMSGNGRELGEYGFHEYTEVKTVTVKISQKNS
* hit, by the source's call; ? = inconclusive; · = not tested or not shown; ! = not confirmed by another sample; [ ] = remark or other dose. Shown are actives, neighbours in structure and some others; about 11% of the full set was active somewhere. Unless noted, calls follow the shape of the dose curve; as a rule, active = well fitted curve in the direction sought with a large enough effect; inconclusive = small, poorly fitted or top-dose-only effect, or another doubt; inactive = no such curve, though single readings can be large; an effect the other way counts as inactive or inconclusive.

SMILES	HPGD inh	GoLoco inh red	HttQ103 aggreg	PNC inhibitor	HTT cytoprotect	ALDH1A1 block
C(#CCN1CCOCC1)COC/C=C/c1ccccc1	-10.1%	4.0%	-2.8%	?	-6.9%	5.9%
COc1cc2c(cc1OC)[C@@]13CCN4C=C5CCO[C@H]6CC(=O)N2[C@@H]1C6[C@H]5C[C@H]43 (some centres undefined)	-9.3%	4.5%[14.2 µM]	·	·	·	10.8%[13.5 µM]
COc1ccc(-n2c(-c3ccc(C)cc3)nc3ccccc3c2=O)cc1	·	-12.1%	-1.3%[9.22 µM]	·	-6.6%[10 µM]	7.94µM*
COc1ccc2[nH]cc(C3=CCNCC3)c2c1	-20.2%	29.8%	·	·	-21.2%	?
CCN1C[C@]2(C)CC[C@@H](O)[C@]34[C@@H]5CC6[C@@H](OC)C[C@@](O)([C@H]5[C@@H]6O)[C@@H](C[C@@H]23)[C@H]14	·	·	·	·	-4.5%[1.9 µM]	·
COc1ccc(C(=O)O)cc1OC	-3.0%	31.6µM*	·	·	-91.1%	-8.5%
O=C1NC(=O)[C@]2(Cc3ccccc3N3CCN(c4ccccc4)CC32)C(=O)N1c1ccccc1 (some centres undefined)	-9.4%	3.6%	11.2%	-21.9	-5.3%	25.1µM*
CC(C)c1ccc(N2C(=O)NC(=O)/C(=C\c3cnc(-c4ccccc4)nc3)C2=O)cc1	25.1µM*	85.9%	-1.2%	?	5.1%	7.08µM*
COC(=O)C12C/C=C\Cc3ccccc3[C@@H]1CNC2=O (some centres undefined)	-7.8%	1.7%	·	·	6.5%	-7.1%
CCCCn1c(O)c(C(CC)=Nc2ccc(OC)cc2OC)c(=O)[nH]c1=O	15.8µM*	14.5%	-24.5%	41.3	-15.5%	4.8%
CCOc1ccc2nc(N3CCC(C(=O)N4CCC5(CC4)OCCO5)CC3)sc2c1	-17.0%	-1.7%	-27.5%	-103.5*	-41.5%	?
CN1Cc2ccccc2[C@@H]2c3cccc4[nH]cc(c34)C[C@H]21	-26.8%	44.1%	·	·	-40.4%	15.8µM*!
CCOC(=O)C1=C(NC(=S)NC(=O)c2ccccc2)c2ccccc2CC12CCCC2	-11.7%	3.6%	-12.2%	63.6	24.3%[10 µM]	22.4µM*
CN(C)C(=O)Cl	-8.5%	-24.5%	·	·	-45.9%	?
CCCCCCCCCCCCCC(=O)O[C@H]1[C@@H](C)[C@@]2(O)[C@@H](C=C(CO)C[C@]3(O)C(=O)C(C)=C[C@@H]23)C2C(C)(C)[C@]21OC(C)=O (some centres undefined)	·	·	·	·	11.9%[1.9 µM]	·
CCOc1ccc(CC2C(=O)NC(=O)N(c3ccc(CC)cc3)C2=O)cc1 (centres undefined)	-12.6%	-28.3%	13.1%	34.0	2.6%	22.4µM*
COC(C(=O)C(O)C(C)O)C1Cc2cc3cc(OC4CC(OC5CC(O)C(OC)C(C)O5)C(OC(C)=O)C(C)O4)c(C)c(O)c3c(O)c2C(=O)C1OC1CC(OC2CC(OC3CC(C)(O)C(OC(C)=O)C(C)O3)C(O)C(C)O2)C(O)C(C)O1 (centres undefined)	·	-4.4%	0.178µM*	·	-159.1%	·
CCOc1cc(/C=C2\C(=O)NC(=O)N(C)C2=O)cc([N+](=O)[O-])c1O	·	-2.2%	9.0%[9.22 µM]	·	-3.8%[10 µM]	·
CN(C)[C@@H]1C(=O)C(C(N)=O)=C(O)[C@]2(O)C(=O)C3=C(O)c4c(O)cccc4[C@](C)(O)[C@H]3C[C@@H]12	-29.2%	-22.0%[14.2 µM]	·	·	-20.2%[10 µM]	-0.7%[13.5 µM]
Nc1ccc(C2(c3ccc(N)cc3)CCCCC2)cc1	·	9.9%	15.2%	·	-6.8%	14.1µM*
O=C(/C=C/c1ccc(Cl)cc1)N[C@@]12CCC(=O)[C@@H]3Oc4c(O)ccc5c4[C@@]31CCN(CC1CC1)C2C5	·	3.2%	·	·	·	7.4%
Cc1nc2ccc(Cl)cn2c1P(=S)(N1CCOCC1)N1CCOCC1	-4.1%	6.6%	-3.2%	62.6	1.5%	10.4%
O=C1NC(=O)[C@]2(Cc3ccccc3N3CCN(c4ccccc4)CC32)C(=O)N1Cc1ccccc1 (some centres undefined)	-16.5%	7.9%	22.1%	-16.9	-8.3%	22.4µM*
CCOC(=O)c1c(/N=C/C2C(=O)NC(=O)NC2=O)sc2c1CCC2	·	30.6%	2.2%	·	-9.2%	-5.8%
O=C(O)[C@H]1C2c3ccccc3C(c3ccccc32)[C@@H]1C(=O)NCC1CC1	-6.4%	4.6%[14.2 µM]	·	·	-4.2%[10 µM]	9.5%[13.5 µM]
COc1cc2c(cc1O)[C@H]1Cc3ccc(OC)c(O)c3CN1CC2	-1.9%	-6.6%[21.6 µM]	·	·	-131.9%[17.1 µM]	2.0%[20.9 µM]
c1cc(OCC2CO2)cc(OCC2CO2)c1 (centres undefined)	-13.3%	-18.5%	·	·	-194.2%	?
CC[C@H](CO)NC(=O)[C@@H]1C=C2c3cccc4[nH]cc(c34)C[C@@H]2N(C)C1	·	·	·	·	-0.5%[1.9 µM]	·
C=CCN1C(=O)NC(=O)/C(=C\c2ccc(-c3ccccc3[N+](=O)[O-])o2)C1=O	·	18.7%	14.2%[9.22 µM]	·	-23.7%	22.4µM*
